ELG1 DNA repair – blocks ELG1-dependent DNA repair in HEK293T cells | HEK293T ELG1-luciferase reporter, luminescence, 16 h; DNA damage induced by 5-fluorouridine | Potency, µM (titrated, usually from 46.1 µM), most hits filed as inhibitors | hit rate 2.3% among 330,000 | AID 504467; note: nearly all actives have a fitted effect of over 55% in size
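5-Fluorouridine DNA damage + compound/DMSO, 2,000 cells/well, 16 h, 37 °C/5% CO2. ONE-Glo, 30 min RT, luminescence. Readout = decrease in reporter signal.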
SMN2 splice enh – increases expression of the SMN2 splice variant | HEK293 SMN2-luciferase splicing reporter, luminescence, 30-36 h | Potency, µM (top dose mostly 46.1 µM), actives largely listed as activators | hit rate 2.8% among 210,000; note: nearly all actives have a fitted effect of over 55% in size
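HEK293 cells carry an SMN2 […]–luciferase reporter in which exon 7 inclusion puts luciferase in frame. Cells were plated 10-12 h before compound addition, then incubated 30-36 h at 37C. ONE-Glo luminescence was read; sodium butyrate at 4.5 mM final served as control.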
ELG1 genotox – inducers of genotoxicity in HEK293T ELG1-luciferase cells; HEK293T ELG1-luciferase reporter, luminescence, 16 h; hit rate 1.3% among 330,000; Potency, µM (top dose mostly 46 µM), most hits filed as activators; AID 504466; note: nearly all actives have a fitted effect of over 60% in size
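After overnight (16 hr) compound treatment at 37 °C, ELG1-luciferase HEK293T cells were lysed with ONE-Glo; luminescence quantified 30 min later at room temperature.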
FLuc counter – inhibits or activates purified firefly luciferase, miR-21 counter-screen; AID 588342; hit rate 6.9% among 360,000; P08659; Potency, µM (titrated, usually from 57.5 µM), actives largely listed as inhibitors; purified FLuc, Km substrates, luminescence inhibition; note: nearly all actives have a fitted effect of over 55% in size
Target sequence (P08659 whole entry, looked up): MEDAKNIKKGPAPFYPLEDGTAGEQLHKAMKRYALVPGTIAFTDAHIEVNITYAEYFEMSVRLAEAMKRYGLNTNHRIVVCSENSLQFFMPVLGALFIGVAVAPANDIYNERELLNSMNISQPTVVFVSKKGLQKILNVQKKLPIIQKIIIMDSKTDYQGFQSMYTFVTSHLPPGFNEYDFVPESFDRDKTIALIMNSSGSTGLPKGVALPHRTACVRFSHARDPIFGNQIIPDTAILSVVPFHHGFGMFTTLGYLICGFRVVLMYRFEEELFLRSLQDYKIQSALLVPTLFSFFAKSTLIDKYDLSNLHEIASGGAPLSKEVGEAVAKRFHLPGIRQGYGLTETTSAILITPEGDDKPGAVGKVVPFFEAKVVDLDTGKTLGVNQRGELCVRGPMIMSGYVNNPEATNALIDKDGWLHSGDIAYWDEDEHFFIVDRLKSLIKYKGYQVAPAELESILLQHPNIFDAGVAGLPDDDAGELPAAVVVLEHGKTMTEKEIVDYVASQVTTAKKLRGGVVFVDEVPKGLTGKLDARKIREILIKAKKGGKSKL
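Purified P. pyralis luciferase, 10 nM final, with Km-level 10 uM D-luciferin and 10 uM ATP in 50 mM Tris acetate pH 7.5, 10 mM Mg acetate, 0.01% Tween-20, 0.05% BSA; 6-point qHTS titration about 60 µM downward; luminescence read.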
NPC1 promoter act – NPC1 promoter activation; hit rate 2.4% among 320,000; Huh7 NPC1 promoter luciferase reporter, 24 h; AID 485313; Potency, µM (doses to about 9.22 µM), actives largely listed as activators; note: nearly all actives have a fitted effect of over 60% in size
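Luminescence read-out of NPC1 promoter-driven luciferase in stably transfected Huh7 cells; compounds delivered in DMSO and left 24 h at 37C, 5% CO2, qHTS titration format.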
Rab9 prom act – activators of Rab9 promoter. Huh7 Rab9 promoter-luciferase reporter, luminescence, 24 h. Potency, µM (doses to about 9.22 µM), usual class: activators. hit rate 2.8% among 320,000. AID 485297; note: nearly all actives have a fitted effect of over 60% in size
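Cell-based reporter: Huh7 stable for Rab9 promoter-driven luciferase, plated in reduced-serum medium with 10% FBS at 1500 cells/well, compound-treated 24 h at 37 °C, luminescence read after 10 min reagent.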
A number is an active result; - = inactive; ? = inconclusive; . = no result given; [ ] = dose if it differs, or a comment. Only some compounds are listed: those with a hit (about 9.2% of all), similar ones and a draw of the others. Calls come from the whole dose curve; as a rule, active = well fitted curve in the direction sought with a large enough effect; inconclusive = small, poorly fitted or top-dose-only effect, or another doubt; inactive = no such curve, though single readings can be large; an effect the other way counts as inactive or inconclusive.

SMILES | ELG1 DNA repair | SMN2 splice enh | ELG1 genotox | FLuc counter | NPC1 promoter act | Rab9 prom act
COc1ccccc1CC(=O)Nc1cc2oc3ccccc3c2cc1OC | - | - | - | - | - | -
CC(C)/C=N/Nc1nc(-c2ccc(Br)cc2)cs1 | ? | - | ? | 7.6µM | ? | ?
CCOc1ccc(/C=C/C(=O)Nc2sc3c(c2C(=O)OC)CCC3)cc1 | . | - | . | - | . | .
CS(=O)(=O)c1cnc2c(-c3ccc(F)cc3)cnn2c1N | ? | ? | ? | 2.4µM | 0.79µM | 1.1µM
COn1c(-c2ccc(Cl)cc2)nc2ncccc21 | ? | . | ? | 21µM | ? | ?
O=C(CSc1nc2c(c(=O)[nH]1)CCCC2)Nc1ccccc1C(F)(F)F | . | . | . | - | . | .
CCC(c1nnnn1CS(=O)(=O)c1ccc(C)cc1)N1CCN(c2nc3ccccc3s2)CC1 (stereo not drawn) | 8.2µM | - | - | - | - | -
O=C(Cn1nnc2ccccc21)NCc1ccccc1 | ? | 11µM | 7.3µM | 13µM | 2.2µM | 3.2µM
COc1cc(/C=C2/C(=O)N(c3ccc(C)c(C)c3)N=C2C)cc([N+](=O)[O-])c1O | - | . | - | 17µM | - | -
CC(=O)OCC(=O)Nc1ccc(N=Nc2ccccc2)cc1 | ? | 6.31µM | 23.1µM | 12µM | 2.82µM | 2.82µM
CC(C)(C)c1ccc2c(c1)OC(C(=O)N/N=C\c1ccc(-c3cccc(C(=O)O)c3)o1)CO2 (stereo not drawn) | ? | . | - | 19µM | - | -
Cc1ccsc1/C=N\NC(=O)c1n[nH]c2c1CCC2 | ? | 1.6µM | ? | 2.1µM | 1µM | 0.63µM
COc1ccc(OC)c(CNCc2c(C(=O)O)n(Cc3cccc(F)c3)c3cc(OC)ccc23)c1 | . | . | . | - | . | .
COc1ccc(OC)c(CNS(=O)(=O)c2cc(-c3onc(C)c3C)ccc2C)c1 | . | . | . | - | . | .
CCOc1cccc(C(=O)NC(=S)Nc2ccccc2)c1 | ? | 11µM | ? | 6.7µM | ? | ?
Cc1ccc(-n2ncc3c(=O)n(CC(=O)N4CCN(C(=O)c5ccco5)CC4)cnc32)cc1 | - | . | - | - | - | -
CCc1ccc(-c2nc(CS(=O)CC(=O)O)c(C)o2)cc1 (stereo not drawn) | ? | . | ? | 21µM | - | ?
O=C(O)/C=C/C(=O)Nc1nccs1 | ? | . | - | - | - | -
Cc1ccc(-c2cc(C(=O)N/N=C/c3ccoc3)c3ccccc3n2)cc1 | - | . | - | 4.8µM | - | -
CC(C)CCNC(=O)c1ccc2c(c1)N(Cc1ccccc1F)C(=O)c1ccccc1S2(=O)=O | . | - | . | - | . | .
COc1cc2c(cc1OC)CN(c1ccc(C(N)=O)cc1[N+](=O)[O-])CC2 | ? | . | - | - | - | -
CCOC(=O)CSc1nnc(-c2c[nH]c3ccccc23)o1 | - | . | - | 19µM | - | -
Cc1[nH]nc2cn[nH]c12 | 13µM | - | - | - | - | -
CC(=O)n1cc(N(C(=O)CCl)c2ccc(Cl)cc2)c2ccccc21 | ? | . | - | - | - | -
Cc1cccc(NC(=O)COC(=O)CSc2ccccc2)c1C | - | . | - | - | - | -
SMILES | ELG1 DNA repair | SMN2 splice enh | ELG1 genotox | FLuc counter | NPC1 promoter act | Rab9 prom act
Fc1ccc(OCc2cc(-c3ccccc3)no2)cc1 | ? | . | 21µM | 5.4µM | 2.8µM | 3.2µM
O=Nc1ccc(NOC(=O)c2ccc(Br)cc2)cc1 | - | - | - | 0.0757µM | - | -
O=C(CCc1nnc(C2(c3ccc(Cl)cc3)CCC2)o1)NC1CC1 | - | . | - | - | - | -
O=C(CSc1nnc(CNC(=O)c2ccco2)o1)Nc1ccc(F)cc1 | - | . | - | - | - | -
COc1ccc(CN(C)C(C)C(=O)Nc2ccc(S(=O)(=O)N3CCCCC3)cc2)cc1F (stereo not drawn) | ? | . | - | - | - | -
COc1cccc(NC(=O)CSc2ncc(S(=O)(=O)c3ccc(C)c(C)c3)c(=O)[nH]2)c1 | . | - | . | ? | . | .
Cc1ccccc1C(=O)NNC(=O)c1ccc(F)cc1 | ? | - | - | - | - | -
CN(C)S(=O)(=O)c1ccc(Cl)c(NC(=O)COC(=O)/C=C/c2cnc3ccccc3n2)c1 | - | . | - | 11µM | - | -
Cc1ccc(C)c(N2CCN(c3cnn(-c4nc5ccccc5s4)c(=O)c3Cl)CC2)c1 | ? | ? | 18µM | 6.7µM | 2.2µM | 1.6µM
CCc1cc(C(=O)N2CCN(C(=O)c3ccco3)CC2)sc1C | - | . | . | - | - | -
COc1ccc(CNC(=O)c2cc(COc3c(F)cccc3F)on2)cc1OC | ? | . | - | - | - | -
C(=N\Nc1ccccn1)/c1cccnc1 | - | . | - | ? | - | -
CC1=CCC(COC(=O)Nc2ccccc2)CC1 (stereo not drawn) | ? | 17.8µM | ? | 6.75µM | 2.82µM | 3.98µM
Cc1nn(C)cc1/C=C/C(=O)c1ccccc1 | ? | - | ? | 1.51µM | ? | ?
Nc1cccc(-c2cn3cccnc3n2)c1 | - | - | - | - | - | -
COc1ccc(/C(C#N)=C/c2ccccn2)cc1 | ? | . | ? | 4.8µM | 2µM | 1.4µM
COC(=O)c1ccc2nc(NC(=O)C(C)C)sc2c1 | ? | 5.6µM | ? | 8.5µM | 2µM | 1.1µM
CC(=O)N1CCc2c(sc3c2c(=O)n(-c2cc(Cl)ccc2C)c(=O)n3C)C1 | . | - | . | - | . | .
O=C(Nc1ccc(S(=O)(=O)N2CCCC2)cc1)c1ccc(OCC2CCCO2)cc1 (stereo not drawn) | ? | - | - | - | - | -
c1ccc(-c2nnnn2-c2ccccc2)cc1 | - | . | - | - | - | -
CCC(=O)C1CCCN(C(=O)CCc2nnc(C3(c4ccc(Cl)cc4)CCC3)o2)C1 (stereo not drawn) | ? | . | ? | 13µM | ? | ?
COc1ccc(NC(=O)c2cc3c(=O)n(Cc4cccnc4)ccc3nc2C)c(OC)c1 | . | . | . | - | . | .
Cc1ccc(-n2nc(C)c3c(C)cc(=O)n(CC(=O)N4CCCc5ccccc54)c32)cc1 | . | . | . | - | . | .
Cc1ccc(CN2COc3ccc4c(-c5ccccc5)cc(=O)oc4c3C2)cc1 | . | - | . | - | . | .
Nc1c(C(=O)Nc2ccc(C(=O)O)cc2)sc2nc3c(cc12)CCCC3 | . | ? | . | 0.19µM | . | .
Cc1ccc(CC(=O)Nc2ccc(C(=O)N3CCCCC3)cc2)cc1 | - | . | - | - | - | -
Cc1cc2c(s1)c1cnn(-c3ccccc3)c(=O)c1n2C | - | . | - | 6.75µM | - | ?
CCOc1cc(/C=C2\C(=O)NN(c3ccccc3)C2=O)cc([N+](=O)[O-])c1O | - | - | - | 17µM | - | -
CCOC(=O)Cn1cc2c(c1-c1ccc(Cl)cc1)c(=O)n(C)c(=O)n2C | . | - | . | - | . | .
CCOc1ccc(CNC(=O)CCCn2c(=O)c3cccn3c3ccc(F)cc32)cc1 | . | . | . | - | . | .
